TRHR ag: agonists of human TRH receptor | 360,000 tested, 0.18% active | P34981 | activation, % at 2 µM | TRHR cells, calcium flux fluo-8, FDSS agonist mode | AID 493084; also: 0% is about no effect
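TRHR-expressing cells loaded with fluo-8 calcium dye; 23 nL library compound pin-transferred, kinetic FDSS fluorescence (Ex 480/Em 530) recorded about 180 s for agonist-induced calcium release, before a 10 nM TRH EC20 addition for potentiator mode.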
D1 antag: blocks dopamine activation of the human D1 receptor; P21728; HEK293 TREx D1 cells, calcium flux, dopamine EC80; hits give low values; activity change, negative = inhibition, % at 10 µM; 360,000 tested, 3.2% active; in the data active = activity change below about -30%; also: % is scaled to controls: 0 for no effect and ±100 for the full control effect
Target sequence (P21728 whole entry, looked up): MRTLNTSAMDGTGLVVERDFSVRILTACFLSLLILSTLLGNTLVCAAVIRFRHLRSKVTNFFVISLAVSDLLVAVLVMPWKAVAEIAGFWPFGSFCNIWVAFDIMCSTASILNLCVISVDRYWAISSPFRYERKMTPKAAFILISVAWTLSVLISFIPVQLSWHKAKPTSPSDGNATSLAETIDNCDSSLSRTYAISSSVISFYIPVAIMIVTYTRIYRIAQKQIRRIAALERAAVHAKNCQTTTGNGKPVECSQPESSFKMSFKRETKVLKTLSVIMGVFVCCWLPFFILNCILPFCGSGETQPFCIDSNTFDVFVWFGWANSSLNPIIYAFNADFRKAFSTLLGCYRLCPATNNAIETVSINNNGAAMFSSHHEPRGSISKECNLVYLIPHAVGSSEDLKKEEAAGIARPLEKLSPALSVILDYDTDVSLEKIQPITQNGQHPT
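Cells carrying a force-coupled, tetracycline-inducible human D1 receptor report calcium flux. Each well gets a 10 s baseline, compound with 180 s monitoring, then an EC80 dopamine stimulus with a second 180 s kinetic read.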
D1 potentiator: human D1 dopamine receptor positive modulation; HEK293 TREx D1 cells, calcium flux, dopamine EC20 potentiation; potentiation, % at 10 µM; AID 504651; 360,000 tested, 0.036% active; in the data active = potentiation above about 30%; also: 0% is about no effect
TRHR PAM: TRH receptor (human) allosteric enhancement; P34981; TRHR cells, fluo-8 calcium fluorescence, EC20 TRH enhancement; enhancement, % at 2 µM; 360,000 tested, 0.66% active; AID 493056; in the data active = enhancement above about 30%; also: 0% is about no effect
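Enhancer read-out: after compound pinning and an initial kinetic agonist-mode read, an EC20 of TRH (10 nM final) was injected and fluo-8 calcium signal (Ex 480/Em 530) followed at 1 s/cycle for 100 cycles in TRHR-expressing cells.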
D1 agonist: agonists of human D1 dopamine receptor; P21728; HEK293 T-REx D1 cells, calcium flux, agonist mode; activation, % at 2 µM; 360,000 tested, 1% active; AID 504660; also: 0% is about no effect
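Inducible HEK293 T-REx D1 cells, force-coupled to calcium signalling, were plated at 4000 cells/well with tetracycline and held overnight at 30 C. After no-wash calcium dye loading, compound-evoked calcium rise over 180 s flagged agonists.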
Starred values were filed as active, the others as inactive. Most compounds without a hit are left out; they make up all but 4.6% or so of the library. Rule as the data show it, unless noted: active = activation above about 30%; inactive = the rest.

How did O=C(NCc1ccc(Cl)cc1)C1CCCN(c2nc3ccccc3n3cccc23)C1 (configuration not stated) do in these assays?
TRHR ag: -0.2; D1 antag: 8.6; D1 potentiator: -4.1; TRHR PAM: 1.5; D1 agonist: 1.1

What do the screens show for `CN1CCN(c2ccc(CNS(=O)(=O)c3ccccc3)cc2)CC1`?
TRHR ag: 0.5; D1 antag: -34.7*; D1 potentiator: -1.7; TRHR PAM: 6.2; D1 agonist: 4.2

Results for C=CCOC(=O)C1=C(C)NC(SCC(=O)Nc2nccs2)=C(C#N)C1c1cccs1 (configuration not stated) ?
TRHR ag: -0.7; D1 antag: -75.5*; D1 potentiator: -21.8; TRHR PAM: 10.6; D1 agonist: 1.7

How did COc1ccc(CCNC(=O)CC(=O)NCCc2ccc(OC)cc2)cc1 do in these assays?
TRHR ag: -0.4; D1 antag: -1.4; D1 potentiator: -11.2; TRHR PAM: -2.8; D1 agonist: 4.5

How did COc1ccccc1N1CCN(S(=O)(=O)c2cn(C)c(=O)n(C)c2=O)CC1 do in these assays?
TRHR ag: -0.4; D1 antag: -36.4*; D1 potentiator: -13.3; TRHR PAM: -0.5; D1 agonist: 0.1

What do the screens show for `Cc1cn2c(=O)cc(COc3ccc(NC(=O)c4ccccc4C)cc3)nc2s1`?
TRHR ag: -1.7; D1 antag: -6.5; D1 potentiator: -1.5; TRHR PAM: 6.1; D1 agonist: 0.5

How did O=C(/C=C/c1ccco1)Oc1cc(Br)cc(/C=N/NC(=O)c2ccccc2O)c1 do in these assays?
TRHR ag: 3.7; D1 antag: -35.4*; D1 potentiator: -10.4; TRHR PAM: 4.6; D1 agonist: 12.3

What do the screens show for `O=C(O)Cn1c2ccccc2c2n[nH]c(=S)nc21`?
TRHR ag: 0.5; D1 antag: -33.3*; D1 potentiator: -6.2; TRHR PAM: -2.1; D1 agonist: 0.1

How did O=C(c1ccc(Br)s1)N1CCN(Cc2ccc3c(c2)OCO3)CC1 do in these assays?
TRHR ag: -0.6; D1 antag: -34.9*; D1 potentiator: -4.2; TRHR PAM: -2.2; D1 agonist: 0.1

What do the screens show for `O=C(Nc1ccc(Cl)cc1)c1cc2c(cc1O)[nH]c1ccccc12`?
TRHR ag: 3.3; D1 antag: -37.9*; D1 potentiator: -10.5; TRHR PAM: -7.6; D1 agonist: 19.4

How did NC(=O)c1ccccc1 do in these assays?
TRHR ag: 0.4; D1 antag: -98.8*; D1 potentiator: -10.2; TRHR PAM: 5.2; D1 agonist: 1.6

How did CCOC(=O)CC(NC(=O)Cn1nnc(-c2ccc(C(F)(F)F)cc2)n1)c1ccc(C)cc1 (configuration not stated) do in these assays?
TRHR ag: 5.4; D1 antag: -1.9; D1 potentiator: -4.3; TRHR PAM: 1.1; D1 agonist: 7.2

Results for CCc1cccc(NC(=O)C2CCC(CNS(=O)(=O)c3ccc(Br)s3)CC2)c1 (configuration not stated) ?
TRHR ag: 1.4; D1 antag: 6.5; D1 potentiator: 1.9; TRHR PAM: -1.7; D1 agonist: 8.2

Results for COc1ccccc1NS(=O)(=O)c1ccc(C(=O)N2CCCC(C(F)(F)F)C2)cc1 (configuration not stated) ?
TRHR ag: -1.3; D1 antag: 4.3; D1 potentiator: -0.4; TRHR PAM: -8.6; D1 agonist: 17.4

What do the screens show for `CS(=O)(=O)N1CCC(C(=O)Nc2cc(Cl)c(Cl)cc2Cl)CC1`?
TRHR ag: -0.4; D1 antag: -34.2*; D1 potentiator: 0.9; TRHR PAM: -12.2; D1 agonist: 5.9

What do the screens show for `S=C(NCc1ccccc1)NCc1ccccc1`?
TRHR ag: -1.4; D1 antag: -51.6*; D1 potentiator: 1.6; TRHR PAM: 4.2; D1 agonist: 16.6

What do the screens show for `COc1cccc(N2CCN(C(=O)Cn3c(-c4cccs4)cc4ccccc43)CC2)c1`?
TRHR ag: -0.6; D1 antag: 14.7; D1 potentiator: 2.6; TRHR PAM: 7.2; D1 agonist: 3.2

Screening data as filed in PubChem.
